GBA enhancer: enhancers of human beta-glucosidase activity in Gaucher fibroblasts; P04062; L444P Gaucher fibroblasts, 4-MU-glucoside fluorescence, 3 days; activation, % at 10 µM; actives 0.44% (n = 30,000); in the data active means activation above about 65%;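 further: 0% = vehicle wells and 100% = positive control wells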
Target sequence (P04062 whole entry L483P): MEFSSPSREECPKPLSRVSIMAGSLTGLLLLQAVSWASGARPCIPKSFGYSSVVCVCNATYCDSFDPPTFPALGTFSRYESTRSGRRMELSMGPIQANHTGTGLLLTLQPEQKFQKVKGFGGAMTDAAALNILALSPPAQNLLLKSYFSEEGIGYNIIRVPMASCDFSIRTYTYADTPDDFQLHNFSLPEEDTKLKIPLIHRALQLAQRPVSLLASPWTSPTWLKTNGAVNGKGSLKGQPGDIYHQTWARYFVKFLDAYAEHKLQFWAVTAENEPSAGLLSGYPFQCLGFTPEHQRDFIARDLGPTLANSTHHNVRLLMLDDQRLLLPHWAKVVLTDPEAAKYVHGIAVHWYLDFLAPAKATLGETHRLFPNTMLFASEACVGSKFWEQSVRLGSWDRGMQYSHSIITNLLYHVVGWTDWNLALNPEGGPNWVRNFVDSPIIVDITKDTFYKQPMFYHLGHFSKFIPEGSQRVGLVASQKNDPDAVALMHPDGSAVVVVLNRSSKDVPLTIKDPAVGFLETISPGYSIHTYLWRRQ
* marks the source's active call; other numbers are inactive results. The full list was thinned out, with hits kept by preference.

SMILES	GBA enhancer
COc1cccc(S(=O)(=O)NCc2ccc(C(=O)NCC3CCCO3)cc2)c1 (configuration not stated)	2.4
FC(F)(F)COc1nc(OCC(F)(F)F)nc(N2CCN(c3ccccc3)CC2)n1	12.8
O=C(Cn1ccc2ccccc2c1=O)NCCC(=O)N1CCN(c2cccc(C(F)(F)F)c2)CC1	0.3
CCn1c(Oc2ccc(Oc3ncc(Cl)cc3Cl)cc2)nc2c1c(=O)n(C)c(=O)n2C	25.6
Cc1cc(NS(=O)(=O)c2ccc(NC(=O)CCN3C(=O)c4ccccc4C3=O)cc2)no1	93.0*
O=C1CCCN1CCCNc1ccc(S(=O)(=O)N2CCCCC2)cn1	1.3
CCOc1cccc2cc(-c3nnc(-c4ccccc4)o3)c(=O)oc12	-2.0
O=C1Nc2ccccc2C(O)(C(=O)NC2CC2)N1c1ccc(Cl)c(Cl)c1 (configuration not stated)	81.3*
Cc1nc(C)c(-c2csc(NCc3ccco3)n2)s1	97.8*
Cc1nc2ccc(S(=O)(=O)NCC(=O)N3CCOCC3)cc2s1	-32.0
Cc1ccc(C)c(/C(O)=C2\C(=O)C(=O)N(CCCn3ccnc3)C2c2ccncc2)c1 (configuration not stated)	84.4*
COc1ccc(-c2ccc(-c3noc(-c4ccccc4F)n3)c(OC)n2)cc1	6.4
CCNc1nc2c(c(=O)n(Cc3ccccc3)c(=O)n2C)n1Cc1ccccc1	-23.6
COC(=O)c1ccc(NC(=O)CN2CCN(S(=O)(=O)c3cc(Cl)ccc3OC)CC2)cc1	-18.1
CC(C)CCn1nnnc1C(c1ccccc1F)N1CCC(C(N)=O)CC1 (configuration not stated)	17.9
O=C(Nn1cnnc1)c1ccccc1-c1ccccc1	-25.6
COc1nc(N2CCCC2)nc(-n2cc(-c3ccccc3)nn2)n1	5.5
Cc1c(Cl)cccc1N(CC(=O)N1CCCCCC1)S(C)(=O)=O	-9.3
COc1ccc(CNC(=O)C(C#N)c2nc3ccccc3nc2N2CCCC2)cc1 (configuration not stated)	-19.8
CC(C)CCn1nnnc1C(c1ccccc1)N1CCC(C(N)=O)CC1 (configuration not stated)	87.0*
Cc1ccc2c(c1)nc(NCCO)n2C	12.1
CC(=O)c1cccc(NC(=O)N2CCCC2C(=O)NCc2ccc(C)cc2)c1 (configuration not stated)	23.4
Cn1c(-c2ccc(Br)o2)nc2ccccc21	5.0
CCOC(=O)N1CCN(C(=O)c2ccc3c(=O)n(Cc4ccccc4)c(=S)[nH]c3c2)CC1	69.2*
COc1ccc(N2CCN(C(=O)Cn3c(=O)[nH]c4ccsc4c3=O)CC2)cc1	0.2
SMILES	GBA enhancer
NC1C2CN(c3nc4c(cc3F)c(=O)c(C(=O)O)cn4-c3ccc(F)cc3F)CC12 (configuration not stated)	-52.2
O=C(CN1C(=O)c2ccccc2S1(=O)=O)NCc1ccccn1	-13.4
CCOC(=O)C1=C(C)S/C(=C\N(C)C)C1=O	-7.9
CN1CCN(S(=O)(=O)c2ccc(NC(=O)Nc3cccc(Cl)c3)cc2)CC1	1.9
CCN(CC)CCNC(=O)CCCNC(=O)Cn1cnc2sc(C)c(C)c2c1=O	-15.0
CC(C)Oc1cccc(C(=O)Nc2ccccc2N2CCOCC2)c1	65.2*
C=CCNC(=O)CCCOc1cc(C)ccc1C	68.2*
COc1ccccc1NC(=O)C1=C(C)Nc2ncnn2C1c1ccccc1C (configuration not stated)	-28.2
COC(=O)CC1Sc2ccccc2NC1=O (configuration not stated)	-22.0
CC(=O)Nc1cccc(NC(=O)C2CCCN2C(=O)Nc2cccc(C)c2)c1 (configuration not stated)	-10.1
COc1ccc(NC(=O)CN2CCN(S(=O)(=O)c3ccc(C(C)C)cc3)CC2)cc1OC	65.8*
COc1cc(NC(=O)c2ccc3c(=O)n(Cc4ccco4)c(=S)[nH]c3c2)cc(OC)c1OC	17.5
Cc1cc(=O)oc2cc3c(cc12)OCCO3	-0.5
COc1cccc(/C=N/n2c(C)c3c(C)nnc(C)c3c2C)c1O	8.1
CCCCCn1c(N2CCC(C(N)=O)CC2)nc2c1c(=O)[nH]c(=O)n2C	-6.1
Cc1ccc(CS(=O)(=O)CCC(=O)NCCCOC(C)C)cc1	18.1
CCCOc1ccc(C(=O)N2CCCC2)cc1OC	0.1
O=C(CN1CCC(n2nnc3cc(F)ccc32)CC1)NCc1ccco1	-17.6
O=C1[C@H]2[C@@H](C(=O)N1c1cc(Cl)cc(Cl)c1)[C@]1(C(=O)Nc3ccccc31)N1CCC[C@@H]21	-6.2

Bioassay records from PubChem BioAssay.
